Measurements published in PubChem BioAssay (EPA / NIEHS).
Values joined by “and” are separate entries in the source; they are usually repeats but may differ in a detail not shown here. Identical values can stand only once. Inconclusive results are not listed. Some compounds were tested as several samples or in several runs, with calls that do not always agree. Active and inactive are the calls of the source. The calls were made as follows, unless noted: active = hit-call score of the fitted dose curve at least 0.9, where 1 is the maximum; inactive = score below 0.9.

How the values were obtained:
[1] = BSK_3C_VCAM1: BioMAP Diversity Plus: 3C Assay for Vascular cell adhesion molecule 1 (VCAM1) Biomarker Activity (AID 2282999); details: BioMAP 3C HUVEC, VCAM1 ELISA, cytokine-stimulated; actives raise or lower the signal
Summary of the method: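 Vascular primary endothelium (human umbilical vein) was exposed to chemicals and assayed 24 h later. VCAM-1 levels came from ELISA, with DMSO serving as baseline for bidirectional fitting.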

[2] = BSK_4H_Eotaxin3: BioMAP Diversity Plus: 4H Assay for Eotaxin 3 Biomarker Activity (AID 2283000); details: primary human endothelial cells (HUVEC); actives raise or lower the signal;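 as to outcome: CCL26 protein level quantified by ELISA in parallel with SRB cytotoxicity check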
Summary of the method: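 Human umbilical vein endothelial cells (BSK_4H system) dosed with test chemical; Eotaxin-3 (CCL26) measured by ELISA 24 h after dosing. Bidirectional curve fitting relative to DMSO negative control as baseline.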

[3] = target: human Peroxisome Proliferator-activated Receptor alpha (PPARa), PPARA (gene 5465) (UniProt Q07869); assay: ATG_PPARa_TRANS: Attagene TRANS-FACTORIAL HepG2 Assay for human Peroxisome Proliferator-activated Receptor alpha (PPARa) (AID 2283001; active = hit-call score of the fitted dose curve at least 0.9, where 1 is the maximum)
Summary of the method: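 Exposure: 24 h, transiently transfected HepG2 cells. Endpoint: GAL4-UAS reporter mRNA, RT-PCR with capillary electrophoresis fluorescence. Baseline: DMSO; increases fitted.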

[4] = target: human Peroxisome Proliferator-activated Receptor delta (PPARd), PPARD (gene 5467) (UniProt Q03181); assay: ATG_PPARd_TRANS: Attagene TRANS-FACTORIAL HepG2 Assay for human Peroxisome Proliferator-activated Receptor delta (PPARd) (AID 2283002; active = hit-call score of the fitted dose curve at least 0.9, where 1 is the maximum)
Summary of the method: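 Multiplexed trans-activation format: HepG2 liver cells expressing exogenous NR-Gal4 chimeras and GAL4-UAS reporters were exposed for 24 h. Reporter mRNA was detected by RT-PCR with capillary electrophoresis fluorescence; activity fitted as gain of signal relative to DMSO.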

[5] = read-out: Intercellular Adhesion Molecule 1 (ICAM1), ICAM1 (gene 3383); assay: BSK_3C_ICAM1: BioMAP Diversity Plus: 3C Assay for Intercellular Adhesion Molecule 1 (ICAM1) Biomarker Activity (AID 2283003); details: primary human endothelial cells (HUVEC); actives raise or lower the signal
Summary of the method: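 ELISA read-out of ICAM-1; HUVEC (primary human), 3C system, 24 h post-dosing; bidirectional fit vs DMSO baseline.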

[6] = BSK_3C_Proliferation: Cell Proliferation Assessment in the BioMAP Diversity Plus: 3C Assay (AID 2283006); details: primary human endothelial cells (HUVEC);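 as to AC50: potency may reflect either rise or fall in cell number versus DMSO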
Summary of the method: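 HUVEC, sub-confluent; 48 h chemical exposure; 10% TCA fix, 0.1% SRB stain, A560 total protein. Gain or loss of signal fitted both directions vs DMSO control.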

[7] = target: Peroxisome proliferator-activated receptor gamma (Homo sapiens) (UniProt P37231); assay: ATG_PPARg_TRANS: Attagene TRANS-FACTORIAL HepG2 Assay for human Peroxisome Proliferator-activated Receptor-gamma (PPARg) (AID 2283007; active = hit-call score of the fitted dose curve at least 0.9, where 1 is the maximum)
Summary of the method: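 Transient transfection of HepG2 with GAL4-UAS-driven reporter units; chemical dosing 24 h; total RNA → oligo(dT) RT → PCR with reporter primers → 6-FAM primer extension → HpaI digest 2 h 37 C → capillary electrophoresis. Positive direction vs DMSO.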

[8] = target: Nuclear receptor subfamily 1 group I member 2 (Homo sapiens) (UniProt O75469); assay: ATG_PXR_TRANS: Attagene TRANS-FACTORIAL HepG2 Assay for human Pregnane X Receptor (PXR) (AID 2283008; active = hit-call score of the fitted dose curve at least 0.9, where 1 is the maximum)
Summary of the method: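 Trans-factorial format: exogenous NR-Gal4 fusion activity, not endogenous factor, in transfected human HepG2 liver cells. After 24 h dosing, RNA isolated, reverse-transcribed, amplified and resolved by capillary electrophoresis; induction scored versus DMSO.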

[9] = target: Retinoic acid receptor RXR-alpha (Homo sapiens) (UniProt P19793); assay: ATG_RXRa_TRANS: Attagene TRANS-FACTORIAL HepG2 Assay for human Retinoid X Receptor alpha (RXRa) (AID 2283012; active = hit-call score of the fitted dose curve at least 0.9, where 1 is the maximum)
Summary of the method: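 Read-out: fluorescent reporter-transcript fragments quantified by capillary electrophoresis after RT-PCR. Transiently transfected HepG2 cells carrying GAL4-UAS reporters and NR-GAL4 chimeras were exposed to chemical for 24 h; activity scored as increase over DMSO.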

[10] = target: human Retinoid X Receptor beta (RXRb), RXRB (gene 6257) (UniProt P28702); assay: ATG_RXRb_TRANS: Attagene TRANS-FACTORIAL HepG2 Assay for human Retinoid X Receptor beta (RXRb) (AID 2283013; active = hit-call score of the fitted dose curve at least 0.9, where 1 is the maximum)
Summary of the method: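 Read-out: reporter mRNA induction via RT-PCR plus capillary electrophoresis fluorescence, analysed as signal increase relative to DMSO. Cells were human HepG2, transiently transfected with GAL4-UAS reporter constructs and chimeric receptor-Gal4 fusions, dosed for 24 h.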

[11] = target: human Thyroid Receptor alpha (THRa1), THRA (gene 7067) (UniProt P10827); assay: ATG_THRa1_TRANS: Attagene TRANS-FACTORIAL HepG2 Assay for human Thyroid Receptor alpha (THRa1) (AID 2283014; active = hit-call score of the fitted dose curve at least 0.9, where 1 is the maximum)
Summary of the method: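 Transcripts from GAL4-UAS-driven reporters, measured after 24 h compound exposure by RT-PCR plus capillary electrophoresis of 6-FAM-labeled fragments, were fitted for gain of signal relative to DMSO. Cells: transiently transfected HepG2 expressing NR-Gal4 chimeras.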

[12] = read-out: E-selectin (Homo sapiens) (UniProt P16581); assay: BSK_3C_Eselectin: BioMAP Diversity Plus: 3C Assay for Eselectin Biomarker Activity (AID 2283015); details: primary human endothelial cells (HUVEC); actives raise or lower the signal;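 as to outcome: cell surface E-selectin protein quantified by ELISA 24 h after dosing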
Summary of the method: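 E-selectin ELISA readout, fitted bidirectionally relative to DMSO, taken 24 h post-dosing in HUVEC cultures of the 3C system. Overt cytotoxicity tracked with sulforhodamine B staining of parallel wells.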

[13] = read-out: Interleukin-1 alpha (IL1a), IL1A (gene 3552); assay: BSK_BE3C_IL1a: BioMAP Diversity Plus: BE3C Assay for Interleukin-1 alpha (IL1a) Biomarker Activity (AID 2283016); details: primary human bronchial epithelial cells; actives raise or lower the signal
Summary of the method: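 ELISA read-out of IL-1a from human lung bronchial epithelial primary cells, 24 h post-dose. Gain or loss of signal fitted relative to DMSO negative control.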

[14] = read-out: Monocyte Chemoattractant Protein-1 (MCP1), CCL2 (gene 6347); assay: BSK_3C_MCP1: BioMAP Diversity Plus: 3C Assay for Monocyte Chemoattractant Protein-1 (MCP1) Biomarker Activity (AID 2283017); details: primary human endothelial cells (HUVEC); actives raise or lower the signal
Summary of the method: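 MCP-1 was measured by ELISA 24 h after dosing in primary HUVEC 3C cultures and fitted in both directions relative to DMSO; cytotoxicity was checked by SRB total-protein staining in parallel wells.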

[15] = read-out: Monocyte Chemoattractant Protein-1 (MCP1), CCL2 (gene 6347); assay: BSK_4H_MCP1: BioMAP Diversity Plus: 4H Assay for Monocyte Chemoattractant Protein-1 (MCP1) Biomarker Activity (AID 2283018); details: primary human endothelial cells (HUVEC); actives raise or lower the signal
Summary of the method: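 HUVEC primary cells, 24 h post-dose, MCP-1 by ELISA. Gain or loss of signal fitted bidirectionally vs DMSO baseline. Cytotoxicity: SRB stain (0.1% after 10% TCA fixation), read 560 nm, parallel cultures.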

[16] = target: human Retinoic Acid Receptor gamma (RARg), RARG (gene 5916) (UniProt P13631); assay: ATG_RARg_TRANS: Attagene TRANS-FACTORIAL HepG2 Assay for human Retinoic Acid Receptor gamma (RARg) (AID 2283009; active = hit-call score of the fitted dose curve at least 0.9, where 1 is the maximum)
Summary of the method: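 Readout: reporter transcript levels via RT-PCR, 6-FAM primer-extension labelling, HpaI digestion and capillary electrophoresis. Cells: HepG2 carrying transfected RARg-GAL4 chimera plus UAS reporter set. Dosing 24 h; DMSO negative control.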

[17] = target: human RAR-related Orphan Receptor beta (RORb), RORB (gene 6096) (UniProt Q92753); assay: ATG_RORb_TRANS: Attagene TRANS-FACTORIAL HepG2 Assay for human RAR-related Orphan Receptor beta (RORb) (AID 2283010; active = hit-call score of the fitted dose curve at least 0.9, where 1 is the maximum)
Summary of the method: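 HepG2, transient MRTU transfection (GAL4-UAS reporters, exogenous NR-Gal4 chimeras); 24 h compound exposure; total RNA → RT-PCR → 6-FAM primer extension → HpaI digest → CE fluorescence. Positive direction vs DMSO baseline.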

[18] = target: human RAR-related Orphan Receptor gamma (RORg), RORC (gene 6097) (UniProt P51449); assay: ATG_RORg_TRANS: Attagene TRANS-FACTORIAL HepG2 Assay for human RAR-related Orphan Receptor gamma (RORg) (AID 2283011; active = hit-call score of the fitted dose curve at least 0.9, where 1 is the maximum)
Summary of the method: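 Reporter transcripts from a transfected RORg-GAL4 chimera in HepG2 cells were quantified 24 h after dosing by RT-PCR, 6-FAM labelling, HpaI digestion and capillary electrophoresis; increases over DMSO baseline were fitted.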

[19] = target: human Retinoic Acid Receptor beta (RARb), RARB (gene 5915) (UniProt P10826); assay: ATG_RARb_TRANS: Attagene TRANS-FACTORIAL HepG2 Assay for human Retinoic Acid Receptor beta (AID 2283004; active = hit-call score of the fitted dose curve at least 0.9, where 1 is the maximum)
Summary of the method: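 Induction of reporter mRNA from a chimeric RARb-Gal4 construct was measured by RT-PCR, FAM labelling, HpaI digestion and capillary electrophoresis. Measurements followed 24 h compound treatment of transiently transfected human HepG2 liver cells, with DMSO as baseline.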

[20] = target: Retinoic acid receptor alpha (Homo sapiens) (UniProt P10276); assay: ATG_RARa_TRANS: Attagene TRANS-FACTORIAL HepG2 Assay for human Retinoic Acid Receptor alpha (RARa) (AID 2283005; active = hit-call score of the fitted dose curve at least 0.9, where 1 is the maximum)
Summary of the method: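 HepG2 cells transiently transfected with multiple reporter units expressing chimeric RARα-GAL4 fusion, with GAL4-UAS-driven reporters. After 24 h compound exposure, reporter mRNA induction quantified by RT-PCR and capillary electrophoresis with fluorescent labeling; gain-of-signal fitted relative to DMSO control.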

Chain of E-selectin (Homo sapiens) (P16581 whole entry, looked up): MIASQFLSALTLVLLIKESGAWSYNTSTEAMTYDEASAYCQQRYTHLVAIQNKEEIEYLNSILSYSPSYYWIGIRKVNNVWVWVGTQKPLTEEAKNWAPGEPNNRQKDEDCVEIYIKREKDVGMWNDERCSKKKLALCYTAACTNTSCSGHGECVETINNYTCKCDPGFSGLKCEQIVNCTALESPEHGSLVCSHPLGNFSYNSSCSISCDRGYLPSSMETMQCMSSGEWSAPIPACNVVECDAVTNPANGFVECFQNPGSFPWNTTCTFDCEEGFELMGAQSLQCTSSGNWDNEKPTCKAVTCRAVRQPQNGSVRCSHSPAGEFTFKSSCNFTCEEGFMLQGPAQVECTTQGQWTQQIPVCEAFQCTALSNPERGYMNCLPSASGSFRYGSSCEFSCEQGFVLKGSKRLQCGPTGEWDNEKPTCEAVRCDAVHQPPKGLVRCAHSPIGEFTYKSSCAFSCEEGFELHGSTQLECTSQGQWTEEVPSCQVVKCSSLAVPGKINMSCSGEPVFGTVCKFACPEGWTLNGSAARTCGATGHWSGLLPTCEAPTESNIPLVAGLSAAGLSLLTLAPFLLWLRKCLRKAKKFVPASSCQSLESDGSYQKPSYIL
Chain of human RAR-related Orphan Receptor beta (RORb), RORB (gene 6096) (Q92753 whole entry, looked up, the tested form may be a part): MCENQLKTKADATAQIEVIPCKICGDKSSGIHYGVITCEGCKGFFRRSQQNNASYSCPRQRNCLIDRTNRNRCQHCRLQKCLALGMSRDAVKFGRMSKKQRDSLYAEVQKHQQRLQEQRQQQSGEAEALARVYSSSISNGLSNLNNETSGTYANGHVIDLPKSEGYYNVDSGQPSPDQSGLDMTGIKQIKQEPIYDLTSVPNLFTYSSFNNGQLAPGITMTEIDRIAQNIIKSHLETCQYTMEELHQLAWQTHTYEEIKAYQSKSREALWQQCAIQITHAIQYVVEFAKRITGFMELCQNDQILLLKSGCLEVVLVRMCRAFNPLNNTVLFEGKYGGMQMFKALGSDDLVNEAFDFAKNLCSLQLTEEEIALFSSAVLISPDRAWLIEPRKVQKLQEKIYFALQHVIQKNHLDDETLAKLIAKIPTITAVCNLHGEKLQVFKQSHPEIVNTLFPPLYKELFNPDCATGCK
Chain of Peroxisome proliferator-activated receptor gamma (Homo sapiens) (P37231 whole entry, looked up, the tested form may be a part): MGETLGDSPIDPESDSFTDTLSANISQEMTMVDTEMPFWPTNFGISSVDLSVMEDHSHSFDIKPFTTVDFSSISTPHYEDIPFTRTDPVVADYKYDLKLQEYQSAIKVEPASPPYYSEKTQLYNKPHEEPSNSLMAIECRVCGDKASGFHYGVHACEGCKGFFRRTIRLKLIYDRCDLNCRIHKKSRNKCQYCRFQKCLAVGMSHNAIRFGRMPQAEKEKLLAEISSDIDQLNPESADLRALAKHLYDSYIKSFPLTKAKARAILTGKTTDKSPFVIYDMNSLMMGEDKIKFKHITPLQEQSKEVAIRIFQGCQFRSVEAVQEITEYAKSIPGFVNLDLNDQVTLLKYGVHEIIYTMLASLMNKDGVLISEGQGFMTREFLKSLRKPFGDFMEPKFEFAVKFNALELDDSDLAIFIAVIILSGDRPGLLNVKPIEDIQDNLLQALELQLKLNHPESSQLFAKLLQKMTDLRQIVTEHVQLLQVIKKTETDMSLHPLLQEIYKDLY
Chain of human RAR-related Orphan Receptor gamma (RORg), RORC (gene 6097) (P51449 whole entry, looked up, the tested form may be a part): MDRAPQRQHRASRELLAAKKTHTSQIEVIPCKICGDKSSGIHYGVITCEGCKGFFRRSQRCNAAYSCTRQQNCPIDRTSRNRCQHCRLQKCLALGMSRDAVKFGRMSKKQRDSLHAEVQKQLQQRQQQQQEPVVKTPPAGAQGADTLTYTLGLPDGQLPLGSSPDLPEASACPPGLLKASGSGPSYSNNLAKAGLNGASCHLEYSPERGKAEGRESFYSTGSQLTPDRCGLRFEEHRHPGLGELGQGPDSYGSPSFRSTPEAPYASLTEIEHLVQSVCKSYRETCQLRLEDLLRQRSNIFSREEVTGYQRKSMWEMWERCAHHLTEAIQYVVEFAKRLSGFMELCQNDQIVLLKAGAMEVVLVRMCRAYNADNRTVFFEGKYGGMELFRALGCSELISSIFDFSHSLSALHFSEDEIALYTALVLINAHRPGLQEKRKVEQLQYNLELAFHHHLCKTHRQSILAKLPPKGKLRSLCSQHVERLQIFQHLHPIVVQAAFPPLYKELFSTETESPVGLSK
Chain of human Retinoic Acid Receptor gamma (RARg), RARG (gene 5916) (P13631 whole entry, looked up, the tested form may be a part): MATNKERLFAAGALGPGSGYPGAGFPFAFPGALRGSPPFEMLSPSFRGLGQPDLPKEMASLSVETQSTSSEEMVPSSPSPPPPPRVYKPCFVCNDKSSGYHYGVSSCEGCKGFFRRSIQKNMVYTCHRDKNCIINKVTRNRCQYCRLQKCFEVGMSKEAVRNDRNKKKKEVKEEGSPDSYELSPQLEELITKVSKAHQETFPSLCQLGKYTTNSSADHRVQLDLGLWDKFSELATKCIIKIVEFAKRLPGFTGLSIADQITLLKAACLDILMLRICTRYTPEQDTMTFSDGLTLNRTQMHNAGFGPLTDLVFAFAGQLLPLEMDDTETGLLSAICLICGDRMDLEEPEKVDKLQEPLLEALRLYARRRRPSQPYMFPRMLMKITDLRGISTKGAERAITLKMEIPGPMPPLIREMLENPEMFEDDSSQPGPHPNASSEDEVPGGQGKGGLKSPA
Chain of Retinoic acid receptor alpha (Homo sapiens) (P10276 whole entry, looked up, the tested form may be a part): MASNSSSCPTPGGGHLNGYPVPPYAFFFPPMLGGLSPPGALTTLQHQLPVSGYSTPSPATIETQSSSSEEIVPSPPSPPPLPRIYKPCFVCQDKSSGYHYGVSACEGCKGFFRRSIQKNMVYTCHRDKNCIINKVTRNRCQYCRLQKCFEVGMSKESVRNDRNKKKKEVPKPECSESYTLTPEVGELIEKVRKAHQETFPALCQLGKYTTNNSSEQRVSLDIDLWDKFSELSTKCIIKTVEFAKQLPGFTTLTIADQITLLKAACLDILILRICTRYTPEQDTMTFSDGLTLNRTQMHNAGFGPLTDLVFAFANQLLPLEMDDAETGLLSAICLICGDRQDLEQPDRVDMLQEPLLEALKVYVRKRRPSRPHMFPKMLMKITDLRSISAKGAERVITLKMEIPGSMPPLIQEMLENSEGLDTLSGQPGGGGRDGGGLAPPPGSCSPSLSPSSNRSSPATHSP
Chain of Nuclear receptor subfamily 1 group I member 2 (Homo sapiens) (O75469 whole entry, looked up, the tested form may be a part): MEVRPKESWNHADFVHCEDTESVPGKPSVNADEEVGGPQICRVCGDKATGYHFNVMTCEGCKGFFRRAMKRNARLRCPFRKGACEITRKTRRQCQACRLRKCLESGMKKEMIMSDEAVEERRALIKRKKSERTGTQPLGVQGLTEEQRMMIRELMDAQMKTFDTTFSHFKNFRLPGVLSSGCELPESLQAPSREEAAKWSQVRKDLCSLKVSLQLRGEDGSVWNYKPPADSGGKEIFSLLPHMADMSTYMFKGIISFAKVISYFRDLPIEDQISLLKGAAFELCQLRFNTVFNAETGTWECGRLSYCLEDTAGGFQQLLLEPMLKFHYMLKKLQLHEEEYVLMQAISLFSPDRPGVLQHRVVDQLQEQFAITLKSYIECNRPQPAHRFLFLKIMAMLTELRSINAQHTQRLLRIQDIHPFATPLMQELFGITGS
Chain of human Peroxisome Proliferator-activated Receptor alpha (PPARa), PPARA (gene 5465) (Q07869 whole entry, looked up, the tested form may be a part): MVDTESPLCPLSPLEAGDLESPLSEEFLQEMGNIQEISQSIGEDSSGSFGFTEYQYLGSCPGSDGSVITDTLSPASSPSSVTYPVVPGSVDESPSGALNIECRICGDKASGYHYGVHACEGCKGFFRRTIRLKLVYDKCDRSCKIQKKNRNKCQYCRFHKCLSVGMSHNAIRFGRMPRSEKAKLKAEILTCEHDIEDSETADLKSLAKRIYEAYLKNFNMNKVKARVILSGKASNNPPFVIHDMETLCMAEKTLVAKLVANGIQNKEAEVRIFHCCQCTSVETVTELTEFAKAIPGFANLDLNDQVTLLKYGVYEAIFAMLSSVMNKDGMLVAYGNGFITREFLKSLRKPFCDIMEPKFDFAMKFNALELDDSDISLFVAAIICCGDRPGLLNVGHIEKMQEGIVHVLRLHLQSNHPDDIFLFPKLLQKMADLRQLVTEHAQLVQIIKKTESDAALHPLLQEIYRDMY
Chain of Retinoic acid receptor RXR-alpha (Homo sapiens) (P19793 whole entry, looked up, the tested form may be a part): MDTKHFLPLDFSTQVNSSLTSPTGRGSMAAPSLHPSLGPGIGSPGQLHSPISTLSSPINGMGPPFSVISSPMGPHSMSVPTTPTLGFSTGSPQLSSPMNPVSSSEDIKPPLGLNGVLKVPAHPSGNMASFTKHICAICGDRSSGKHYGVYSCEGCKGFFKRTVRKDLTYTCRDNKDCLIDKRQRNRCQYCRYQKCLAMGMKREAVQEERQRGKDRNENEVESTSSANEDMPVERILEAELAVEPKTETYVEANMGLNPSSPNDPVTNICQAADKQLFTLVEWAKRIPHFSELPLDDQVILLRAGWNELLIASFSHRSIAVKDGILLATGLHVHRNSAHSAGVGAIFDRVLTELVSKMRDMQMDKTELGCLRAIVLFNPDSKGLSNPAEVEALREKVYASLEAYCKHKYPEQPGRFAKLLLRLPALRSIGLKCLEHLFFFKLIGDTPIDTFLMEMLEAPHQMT
Chain of human Thyroid Receptor alpha (THRa1), THRA (gene 7067) (P10827 whole entry, looked up, the tested form may be a part): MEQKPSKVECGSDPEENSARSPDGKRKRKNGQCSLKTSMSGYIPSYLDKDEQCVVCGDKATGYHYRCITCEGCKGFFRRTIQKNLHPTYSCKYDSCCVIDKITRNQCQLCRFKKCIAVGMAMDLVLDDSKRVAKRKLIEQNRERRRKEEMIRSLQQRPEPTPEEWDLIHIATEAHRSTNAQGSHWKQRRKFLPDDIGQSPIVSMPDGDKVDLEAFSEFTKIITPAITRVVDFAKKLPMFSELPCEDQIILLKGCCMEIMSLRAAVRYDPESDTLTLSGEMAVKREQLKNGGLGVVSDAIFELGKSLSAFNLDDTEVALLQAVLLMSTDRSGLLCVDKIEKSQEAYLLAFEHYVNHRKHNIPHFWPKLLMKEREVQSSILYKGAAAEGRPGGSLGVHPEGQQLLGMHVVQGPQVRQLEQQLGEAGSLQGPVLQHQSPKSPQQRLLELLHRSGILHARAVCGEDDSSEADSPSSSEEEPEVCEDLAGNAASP

c1ccc2c(c1)Nc1ccccc1S2
outcome [1]: inactive
outcome [2]: inactive
outcome [3]: inactive
outcome [4]: inactive
outcome [5]: inactive
AC50 [6]: 21.6 µM (active)
AC50 [7]: 26.7 µM (active)
AC50 [8]: 11.1 µM (active)
outcome [9]: inactive
AC50 [10]: 3.98 µM (active)
outcome [11]: inactive
outcome [12]: inactive
outcome [13]: inactive
outcome [14]: inactive
outcome [15]: inactive

c1ccc2c(c1)sc1ccccc12
outcome [1]: inactive
outcome [2]: inactive
outcome [3]: inactive
outcome [5]: inactive
outcome [6]: inactive
outcome [7]: inactive
outcome [8]: inactive
outcome [16]: inactive
outcome [11]: inactive
outcome [12]: inactive
outcome [13]: inactive
outcome [14]: inactive
outcome [15]: inactive

C=CC(=O)OCC(F)(F)C(F)F
AC50 [1]: 35.5 µM (active) and 37 µM (active)
AC50 [2]: 30 µM (active) and 21 µM (active)
outcome [3]: inactive
outcome [5]: inactive
AC50 [6]: 30 µM (active) and 36 µM (active)
AC50 [7]: 3.8 µM (active)
outcome [8]: inactive
outcome [16]: inactive
outcome [9]: inactive
outcome [11]: inactive
AC50 [12]: 18.4 µM (active) and 20.4 µM (active)
outcome [13]: inactive
outcome [14]: inactive
outcome [15]: inactive

ClC(Cl)=C(c1ccc(Cl)cc1)c1ccccc1Cl
AC50 [1]: 10.7 µM (active)
AC50 [2]: 6 µM (active)
outcome [3]: inactive
outcome [4]: inactive
AC50 [5]: 28.7 µM (active)
AC50 [6]: 11.7 µM (active)
outcome [7]: inactive
AC50 [8]: 2.27 µM (active)
outcome [17]: inactive
outcome [9]: inactive
AC50 [10]: 27.7 µM (active)
AC50 [12]: 20 µM (active)
AC50 [13]: 14.2 µM (active)
AC50 [14]: 12.1 µM (active)
AC50 [15]: 5.93 µM (active)

CCCCC(CC)COC(=O)c1c(Br)c(Br)c(Br)c(Br)c1C(=O)OCC(CC)CCCC (stereo not drawn)
outcome [1]: inactive
outcome [2]: inactive
outcome [3]: inactive
outcome [5]: inactive
outcome [6]: inactive
outcome [7]: inactive
outcome [8]: inactive
outcome [18]: inactive
outcome [9]: inactive
outcome [11]: inactive
outcome [12]: inactive
outcome [13]: inactive
outcome [14]: inactive
outcome [15]: inactive

OCC(F)(F)OC(F)(F)C(F)(F)OC(F)(F)C(F)(F)OC(F)(F)F
AC50 [1]: 36.1 µM (active) and 50.3 µM (active)
AC50 [2]: 22.3 µM (active) and 42.2 µM (active)
outcome [3]: inactive
outcome [4]: inactive
AC50 [5]: 30 µM (active)
outcome [19]: inactive
outcome [20]: inactive
AC50 [6]: 15.5 µM (active) and 26.1 µM (active)
outcome [7]: inactive
outcome [8]: inactive
outcome [16]: inactive
outcome [17]: inactive
outcome [18]: inactive
outcome [9]: inactive
outcome [11]: inactive
AC50 [12]: 46.3 µM (active) and 55.2 µM (active)
outcome [13]: inactive
AC50 [14]: 45.4 µM (active) and 14.5 µM (active)
AC50 [15]: 45.4 µM (active)
outcome [15]: inactive

O=S(=O)(F)C(F)(F)C(F)(F)C(F)(F)C(F)(F)C(F)(F)C(F)(F)C(F)(F)C(F)(F)F
outcome [1]: inactive
outcome [2]: inactive
outcome [3]: inactive
outcome [5]: inactive
outcome [20]: inactive
outcome [6]: inactive
outcome [7]: inactive
outcome [8]: inactive
outcome [16]: inactive
outcome [17]: inactive
outcome [9]: inactive
outcome [11]: inactive
outcome [12]: inactive
outcome [13]: inactive
outcome [14]: inactive
outcome [15]: inactive

CCCCOCCOP(=O)(OCCOCCCC)OCCOCCCC
outcome [1]: inactive
outcome [2]: inactive
outcome [3]: inactive
outcome [4]: inactive
outcome [5]: inactive
outcome [19]: inactive
outcome [20]: inactive
outcome [6]: inactive
AC50 [7]: 58.7 µM (active)
outcome [8]: inactive
outcome [16]: inactive
outcome [18]: inactive
outcome [12]: inactive
outcome [13]: inactive
AC50 [14]: 3.97 µM (active)
outcome [15]: inactive
